Source: PubChem BioAssay AID687001 (Broad Institute, 2013)
Potency and affinity values are given separately. A number with no mark means an inactive call.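 Rule for the calls: active = signal-lowering compounds whose fitted half-maximal concentration is at or below twice the top tested dose in every run; inconclusive = runs disagree, flat 30 to 70% inhibition, or poor curve fit; inactive = the rest.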

These compounds were tested against Protein S100-A4 (Homo sapiens) (UniProt P26447) (assay: human S100A4 peptide interaction inhibition curves – biochemical, fluorescence polarization, cherry-picked hits, dose response (AID 687001;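 note: 0% = DMSO neutral control wells and -100% = TFP positive control wells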)). Conditions: FP, S100A4/TAMRA-myosin IIA peptide binding; series mostly up to 11 µM; activity change, negative = inhibition: at the top concentration.
Sequence of Protein S100-A4 (Homo sapiens) (P26447 whole entry, looked up): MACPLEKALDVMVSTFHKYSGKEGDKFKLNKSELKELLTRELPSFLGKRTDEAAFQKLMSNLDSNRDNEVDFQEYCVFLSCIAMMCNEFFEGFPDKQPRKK

Row | Structure (SMILES) | activity change, negative = inhibition
1 | Cn1c(-c2ccc(Cl)cc2)cnc1NCc1cc2c(cc1[N+](=O)[O-])OCO2 | -4.69%
2 | O=C(NCC[C@H]1CC[C@@H](NS(=O)(=O)c2ccccc2F)[C@H](CO)O1)c1ccc(F)cc1 | 7.18%
3 | COc1ccccc1NC(=S)NC(=O)Cc1ccccc1 | -2.14%
4 | C[C@@H]1CN([C@@H](C)CO)C(=O)CCCn2nncc2CO[C@@H]1CN(C)S(=O)(=O)c1ccccc1 | -4.68%
5 | COc1ccc2[nH]c3c(c2c1)CCN1C(=O)N([C@@H](C)C(=O)NCc2ccccc2)C(=O)[C@]31C | 8.69%
6 | COCCCNC(=O)C[C@@H]1C[C@@]2(C(=O)OC)CCCCC=C2N(Cc2ccc3c(c2)OCO3)C1=O | -2.69%
7 | C[C@H]1CN([C@@H](C)CO)C(=O)c2cc(NC(=O)CCC(F)(F)F)ccc2O[C@@H]1CN(C)S(=O)(=O)c1cn(C)cn1 | 0.537% [at 10 µM]
8 | O=C(Nc1ccccc1)N1CCCCN2[C@H](CO)[C@H](c3ccc(C#Cc4ccccn4)cc3)[C@H]2C1 | 18.6%
9 | COc1ccc(S(=O)(=O)N(C)C[C@@H]2OCCCC[C@@H](C)Oc3ccc(NC(=O)Nc4ccc(C(F)(F)F)cc4)cc3C(=O)N([C@H](C)CO)C[C@@H]2C)cc1 | 3.23% [at 10 µM]
10 | O=S(=O)(c1ccc2c(c1)CCCN2)N1CCCC2CCCCC21 (stereo not given) | 3.23%
11 | CC(=O)Nc1ccc(NC(=O)C(C)OC(=O)CCCN=C2NS(=O)(=O)c3ccccc32)cc1 (stereo not given) | 58%
12 | Cc1ccc(NS(=O)(=O)c2ccc(-c3coc(C)n3)cc2)c(C)c1 | -1.32%
13 | Cn1c(=O)c2sccc2n2c(CCCC(=O)N3CCN(c4ccccn4)CC3)nnc12 | 3.24%
14 | CN(C)CCCNC(=O)C[C@@H]1CC[C@H]2[C@@H](COC[C@@H](O)CN2Cc2ccc(Cl)c(Cl)c2)O1 | 6.42%
15 | CC(C)NC(=O)c1ccc(COc2cc(Cl)ccc2Cl)o1 | 1.71%
16 | CCC(=O)N1C[C@H](C)[C@@H](OC)CN(C)C(=O)c2ccc(NC(=O)Nc3ccccc3)cc2OC[C@H]1C | 2.16%
17 | C[C@@H]1CN([C@H](C)CO)C(=O)CCCn2nncc2CO[C@@H]1CN(C)S(=O)(=O)c1ccc2ccccc2c1 | -2.22%
18 | COc1cc2cc(-c3ccc(O)cc3O)nc(C)c2cc1OC | -6.81%
19 | CCCNC(=O)N1[C@@H]2c3ccc(-c4ccccc4OC)c(=O)n3C[C@@H]2[C@@H](CO)[C@@H]1C(=O)NC1CCC1 | -1.44%
20 | COc1ccc(C)cc1NC(=O)CN1CCN(c2ccccn2)CC1 | -3.87%
21 | C[C@@H]1CCCCO[C@@H](CN(C)S(=O)(=O)c2cn(C)cn2)[C@@H](C)CN([C@H](C)CO)C(=O)c2cc(NS(=O)(=O)c3ccc(Cl)cc3)ccc2O1 | 5.4%
22 | CCN(CC)C(=O)c1ccccc1NS(=O)(=O)c1cccs1 | 1.48%
23 | COc1ccc(S(=O)(=O)N(C)C[C@H]2Oc3ncc(-c4ccncc4)cc3C(=O)N([C@@H](C)CO)C[C@H]2C)cc1 | -1.69%
24 | C[C@@H]1CN([C@H](C)CO)C(=O)Cc2cc(NS(=O)(=O)c3ccccc3)ccc2O[C@@H]1CN(C)Cc1ccccc1 | 1.23%
25 | CCCNC(=O)Nc1ccc2c(c1)OC[C@@H](C)N(C(=O)C1CC1)C[C@H](C)[C@@H](OC)CN(C)C2=O | 1.76%
